This is one part of the list. The hit rate among all sequences tested is not known here.

Antigen binding call data for 105 variants are collected here from the emibetuzumab library of Makowski et al. (2022).

B1: VH:VL chains; a variant is named by its letters at X, in order (parent)
chain 1: QVQLVQSGAEVKKPGASVKVSCKASGYTFTDYXMHWVRQAPGQGLEWMGXVNPNXXXTTYNQKFEGRVTMTTDTSTSTAYMELRSLRSDDTAVYYCARXNXLDXWGQGTTVTVSS
chain 2: DIQMTQSPSSLSASVGDRVTITCSVSSSVSSIYLHWYQQKPGKAPKLLIYSTSNLASGVPSRFSGSGSGTDFTLTISSLQPEDFATYYCQVYSGYPLTFGGGTKVEIK

Variants of B1 are the subject of this assay. The assay is described as follows: yeast display scFab, FACS + sequencing. The following applies: with MET. Put shortly: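 A yeast surface library of scFab variants carrying heavy-chain CDR mutations went through two magnetic enrichment rounds on Protein A beads coated with HGFR-Fc, then FACS. For sorting, cells were labelled for 3 h at room temperature with 1 nM HGFR-Fc and anti-Myc in PBSB containing 1% milk, and the top 50% of antigen-positive cells were gated. Input and round-3 sorted populations were deep sequenced in two replicates. A sequence was called an antigen binder if it appeared in both antigen-positive samples and a non-binder if it appeared only in the input.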
On to VAGGDDAV, for which the antigen binding call is “no binding”.

Regarding FAEGAAGD, the antigen binding call was “no binding”.

For VGGTSSLD, the antigen binding call is “no binding”.

DKRKGVSD chain 1 S88F: the antigen binding call is recorded as “no binding”.

For ATGRADGV, the antigen binding call is “no binding”.

FRGRGSAD: the antigen binding call is recorded as “binds”.

AAGRSDLV chain 1 R67H: the antigen binding call is given as “no binding”.

FAGRSDWV chain 1 R67H: the antigen binding call is on record as “no binding”.

For the variant YTTRDDSD, the antigen binding call is on record as “no binding”.

Consider YRTRDSLD, for which the antigen binding call is on record as “binds”.

As to SETTDAGD, the antigen binding call is recorded as “no binding”.

For the variant SEGGDAGD, the antigen binding call is on record as “no binding”.

Turning to SRTRDAGD, the antigen binding call is given as “binds”.

Take FRTRDAGD: the antigen binding call is listed as “binds”.

On to YRTRDSVA, for which the antigen binding call was “binds”.

As for FRTRDVGF, the antigen binding call is “no binding”.

Consider STEASYLS, for which the antigen binding call is recorded as “no binding”.

Turning to VGRATVGS, the antigen binding call is “no binding”.

As for FTRRSSLF chain 1 V111I, the antigen binding call was “no binding”.

On to FRGRDFLD, for which the antigen binding call is “no binding”.

On to FRTRDALD, for which the antigen binding call is given as “binds”.

Turning to FTTRDDSD, the antigen binding call is given as “no binding”.

In the case of YRTRDSVD, the antigen binding call is listed as “binds”.

For FRTRDSLD, the antigen binding call is listed as “binds”.

Take SARKGDVA: the antigen binding call is reported as “no binding”.

On to VTGTGDVY, for which the antigen binding call is “no binding”.

Turning to STGGDDGF, the antigen binding call is on record as “no binding”.

As to YAGGDDAV, the antigen binding call is “no binding”.

Regarding DTKAADGV, the antigen binding call was “no binding”.

DRAGDASD: the antigen binding call was “no binding”.

Consider YRGKDASD, for which the antigen binding call was “binds”.

On to YRAGAASD, for which the antigen binding call was “binds”.

Take YREGDASD: the antigen binding call is “no binding”.

In the case of YRAGSASD, the antigen binding call was “binds”.

For the variant AARADDAA, the antigen binding call was “no binding”.

As for SEARSDAA, the antigen binding call is “no binding”.

Take YAGEGFGV: the antigen binding call is given as “no binding”.

Regarding VKAGGSLY, the antigen binding call is “binds”.

Turning to VRERGAWD, the antigen binding call is “binds”.

VRERGASD: the antigen binding call is “binds”.

For VKKTGDLY, the antigen binding call is recorded as “no binding”.

Turning to VRERGSWD, the antigen binding call is reported as “binds”.

With VTERGSLD, the antigen binding call is on record as “no binding”.

For the variant VKAGGDVY, the antigen binding call is listed as “no binding”.

With VGGTSSSA, the antigen binding call is on record as “no binding”.

For AGGTSYSV, the antigen binding call is given as “no binding”.

As for SARADSGV, the antigen binding call is reported as “no binding”.

Turning to VTGGDYAV, the antigen binding call is recorded as “no binding”.

In the case of DEGTGAVA, the antigen binding call is reported as “no binding”.

Turning to VRERGSLY, the antigen binding call is “binds”.

For the variant VRKGGSVY, the antigen binding call is on record as “no binding”.

Regarding YRRGGSWD, the antigen binding call was “binds”.

YRARSSSD: the antigen binding call is recorded as “binds”.

Take YRARGSWD: the antigen binding call was “binds”.

Consider SEARSSSD, for which the antigen binding call is reported as “no binding”.

YRARSSWD: the antigen binding call is “binds”.

As to VAREDDLS, the antigen binding call is given as “no binding”.

With VEGGGDGA, the antigen binding call is “no binding”.

Take ATGRADVY: the antigen binding call was “no binding”.

As for VEEASSWA, the antigen binding call is listed as “no binding”.

SGGGNDLA chain 1 R87K: the antigen binding call is “no binding”.

With YRAGDSWD, the antigen binding call was “binds”.

For YRRGASWD, the antigen binding call is reported as “binds”.

Turning to YAAGSSWD, the antigen binding call is given as “no binding”.

DRAGDSWA: the antigen binding call is recorded as “no binding”.

Regarding DRAGDSWD, the antigen binding call is reported as “no binding”.

Turning to YRRGDAWD, the antigen binding call is given as “binds”.

With YRAGSSWD, the antigen binding call was “binds”.

As for DETKGDWD, the antigen binding call is given as “no binding”.

In the case of YRARGAWD, the antigen binding call is on record as “binds”.

With YEGAASWF, the antigen binding call was “no binding”.

For the variant YRAGGSWF, the antigen binding call is “binds”.

As for YRRGDSWD, the antigen binding call is listed as “binds”.

For YRAKGSWD, the antigen binding call was “binds”.

Regarding VTGTGDWV, the antigen binding call is “no binding”.

For the variant VEEEGSVV, the antigen binding call was “no binding”.

With DAKEGDAV, the antigen binding call is “no binding”.

DTGGGAWD: the antigen binding call is “no binding”.

FREGASWD: the antigen binding call is given as “no binding”.

For the variant YRRGDSAD, the antigen binding call is “binds”.

YKARGSWD: the antigen binding call is listed as “binds”.

Take FRAGSSWD: the antigen binding call is recorded as “binds”.

Turning to VEAGSDGV, the antigen binding call is listed as “no binding”.

For VEKEGDGV, the antigen binding call was “no binding”.

Take DTTGSASF: the antigen binding call is given as “no binding”.

As to YRAGGVGD, the antigen binding call is recorded as “binds”.

As for YRKENYGD, the antigen binding call is reported as “no binding”.

For YRAGGYGD, the antigen binding call is “binds”.

Consider VKGRGSAY, for which the antigen binding call is recorded as “binds”.

Turning to YKGRGSAY, the antigen binding call is “binds”.

For VAGTGDVF, the antigen binding call is on record as “no binding”.

For FRGRGFGV, the antigen binding call is on record as “binds”.

For the variant YRGRSAGV, the antigen binding call is given as “binds”.

For the variant YRGKSAAV, the antigen binding call is “binds”.

Regarding FKGRGFGV, the antigen binding call was “no binding”.

For the variant YRERTAAV, the antigen binding call is “no binding”.

Consider YTGKSVAV, for which the antigen binding call was “no binding”.

Consider YRGRTAAV, for which the antigen binding call is listed as “binds”.

In the case of DTREGAVV, the antigen binding call is “no binding”.

Consider VAGGDYLV, for which the antigen binding call is reported as “no binding”.

Take DKGGGDVA: the antigen binding call is recorded as “no binding”.

For the variant AGEGNSWA, the antigen binding call is recorded as “no binding”.

Regarding VAGTGDGA, the antigen binding call was “no binding”.

Consider VRGRDFGV, for which the antigen binding call is reported as “no binding”.

DRGRDFGV: the antigen binding call was “no binding”.
